PGC1a acetyl inh – lowers PGC1a acetylation signal in U2OS cells. AlphaScreen anti-acetyl-lysine; with virally co-expressed GCN5 acetyltransferase. 0.17% of 350,000 active. AID 651687. inhibition, % at 15.6 µM;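 active = every replicate shows inhibition of at least 40%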;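 note: 0% = neutral control wells and 100% = positive control wells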
EWS-Fli inh – blocks EWS/Fli oncoprotein-driven transcription. A673 NR0B1-luciferase reporter, viability-normalised. inhibition, % at 12.6 µM. 0.67% of 350,000 active;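 active = mean inhibition of at least 50% after viability correction, with every replicate also passing that limit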;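 note: firefly luciferase signal divided by Alamar Blue viability fluorescence both relative to DMSO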
EBV LMP1 NFkB – Epstein-Barr LMP1 NF-kappaB reporter inhibition; LMP1-induced NF-kappaB luciferase reporter cells, luminescence; inhibition, % at 12.5 µM; 0.69% of 350,000 active; AID 504558; in the data active = inhibition above about 41%;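 note: 0% = neutral control wells and 100% = reference inhibitor control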
PAX8 inh HTS – PAX8 transcriptional activity inhibition; RMG-I TPO-luciferase reporter, SteadyGlo, 24 h; 1.2% of 360,000 active; inhibition, % at 12.6 µM;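 active = mean replicate inhibition at least 60% with every replicate also reaching 60%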;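 note: luciferase light reporting Pax8 driven TPO promoter activity; plate controls were median of neutral control wells for no effect and mitoxantrone controls for full effect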
LGR2 antag – inhibitors of bursicon-induced Drosophila LGR2 receptor cAMP signaling; HEK293 LGR2, CRE-luciferase, bursicon-stimulated, 4 h; inhibition, % at 9.99 µM; 0.35% of 380,000 active;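 active = drop in luminescence signal, shown as inhibition above about 50% in the replicate tests, limit read from the data, passing the limit was not always enough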;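 note: agonist challenge used bursicon conditioned medium at about half maximal strength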
MITF TRPM1 inh – inhibitors of MITF-driven TRPM1 promoter in melanoma cells | SK-MEL-5 TRPM1 promoter luciferase, 24 h | inhibition, % at 12.5 µM | 0.83% of 330,000 active;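 active = mean inhibition across replicates of 60% or more, whatever share of single replicates reaches that level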
The depositor's hits bear a star; u = inconclusive; x = no result given. Rows were chosen to be rich in hits. Some 2.2% of all compounds tested hit in one or more screens of this group.

SMILES	PGC1a acetyl inh	EWS-Fli inh	EBV LMP1 NFkB	PAX8 inh HTS	LGR2 antag	MITF TRPM1 inh
Cc1ccc2nc(N/N=C/c3ccco3)cc(C)c2c1	x	-47.6	-13.6	-122.9	-79.6	-23.9
COc1ccc2c3c([nH]c2c1)[C@H](CO)N(C(=O)NC(C)C)CC31CCN(C(=O)NC2CCCC2)CC1	4.6	-1.6	x	x	-11.9	x
COc1ccc2c3c(n(C)c2c1)[C@H](CO)N(Cc1ccccc1)CC31CCN(S(=O)(=O)c2ccc(C)cc2)CC1	-6.3	42.2	x	83.9*	23.3	x
Nc1ccc(C(=O)N/N=C\c2ccc(OC(=O)c3ccccc3Cl)cc2)cc1	x	-17.5	-11.7	5.6	4.6	-33.8
O=C(C(=Cc1ccccc1)CN1CCCCC1)c1ccccc1	x	57.8*	90.5*	103.9*	94.5*	97.1*
Cc1cc2ncn(/N=C/c3ccc([N+](=O)[O-])o3)c2cc1C	-11.2	8.7	-48.1	x	7.6	84.9*
Cc1cccnc1NC(=O)c1ccc(S(=O)(=O)NCc2ccco2)cc1	x	3.9	-0.9	14.5	1.7	0.8
C[C@H](CO)N1C[C@H](C)[C@H](CN(C)CC2CC2)OCCCC[C@H](C)Oc2ccc(NC(=O)Nc3cccc4ccccc34)cc2C1=O	25.0	7.3	x	0.0	8.9	x
Cc1noc(C)c1S(=O)(=O)N(C)C[C@@H]1Oc2ccc(NS(C)(=O)=O)cc2CC(=O)N([C@H](C)CO)C[C@H]1C	2.2	-5.0	x	-0.2	-3.5	x
Cn1c2ccccc2c(=O)c2ccc(C#CC3(O)CCCCC3)cc21	-7.8	57.4*	-18.1	9.3	100.2*	14.8
C[C@@H]1CN([C@H](C)CO)C(=O)Cc2cc(NC(=O)Nc3ccccc3)ccc2O[C@@H]1CN(C)CC1CC1	x	x	x	x	8.6	x
O=C(C1CCCC1)N1CC[C@@H]2[C@@H](CO)Nc3ccc(Br)cc3[C@@H]21	-1.3	-10.6	x	x	1.8	x
C[C@@H]1CCCCO[C@H](CN(C)CC2CCCCC2)[C@H](C)CN([C@@H](C)CO)C(=O)c2cc(NS(=O)(=O)c3ccc(F)cc3)ccc2O1	-10.7	67.4*	x	38.2	14.8	x
CC1(C(=O)NCc2ccccc2)Cc2c(-c3cccc(C(N)=O)c3)ccnc2O1 (centres undefined)	3.9	57.6*	x	50.9	-19.8	x
CO[C@H]1CN(C)C(=O)c2cc(NS(=O)(=O)c3cccc(F)c3)ccc2OC[C@H](C)NC[C@@H]1C	4.0	1.1	x	-9.1	-5.1	x
C[C@@H]1CCCCO[C@H](CN(C)C(=O)Nc2ccc(F)cc2)[C@@H](C)CN([C@@H](C)CO)C(=O)c2cc(NC(=O)NC3CCCCC3)ccc2O1	5.6	3.6	x	66.4*	20.5	x
O=C(Cc1ccccn1)N[C@@H]1C=C[C@@H](CC(=O)N2CCCCC2)O[C@H]1CO	10.3	11.7	x	-0.4	8.8	x
O=C(COc1cccc(C(F)(F)F)c1)NNC(=O)c1ccc(=O)[nH]c1	-2.6	-2.1	71.8*	15.3	-6.6	-4.3
Cc1cc(C)nc(Nc2ccccc2Br)n1	11.7	x	-13.0	x	x	-5.4
CC(C)(C)OC(=O)NCCCC[C@H](NC(=O)c1nc[nH]c1C(=O)NCc1ccccc1)C(=O)OC(C)(C)C	x	6.5	-2.1	14.1	x	1.1
COc1ccc(S(=O)(=O)N[C@@H]2CC[C@@H](CC(=O)NCCc3ccncc3)O[C@@H]2CO)cc1	6.4	-0.5	x	-16.9	9.4	x
O=C(Nc1cccc(F)c1)N1CCCCN2[C@H](CO)[C@H](c3ccc(C#Cc4ccccc4)cc3)[C@H]2C1	-21.2	73.4*	x	u	23.2	x
C[C@@H]1CCCCO[C@@H](CN(C)C(=O)Nc2ccc(C(F)(F)F)cc2)[C@@H](C)CN([C@H](C)CO)C(=O)c2cc(NS(=O)(=O)c3cccs3)ccc2O1	13.3	10.1	x	x	11.1	x
C[C@@H]1CN([C@@H](C)CO)C(=O)c2cc(NC(=O)c3ccncc3)ccc2O[C@@H](C)CCCCO[C@H]1CN(C)C(=O)NC1CCCCC1	0.4	4.3	x	20.7	-2.6	x
CCN1C(=O)S/C(=C/c2ccsc2)C1=O	1.2	x	-2.5	-21.9	x	-42.1
SMILES	PGC1a acetyl inh	EWS-Fli inh	EBV LMP1 NFkB	PAX8 inh HTS	LGR2 antag	MITF TRPM1 inh
C[C@H](CO)N1C[C@H](C)[C@H](CN(C)C(=O)Nc2ccccc2)Oc2c(NC(=O)Nc3ccc(F)cc3)cccc2C1=O	-5.1	-2.7	x	x	21.7	x
CC(=O)NC(c1ccc2ccccc2c1)c1ccc2cccnc2c1O (centres undefined)	x	40.1	48.9*	92.7*	20.1	49.4
COc1ccc(-c2c[n+](CC(=O)N3c4ccccc4Sc4ccccc43)c3n2CCC3)cc1	x	2.6	0.3	76.0*	2.1	21.5
C[C@@H]1CN([C@H](C)CO)C(=O)c2cc(NC(=O)Nc3ccc(F)cc3)ccc2O[C@@H](C)CCCCO[C@@H]1CN(C)Cc1ccc(Cl)c(Cl)c1	-12.0	-0.3	x	85.2*	9.7	x
C=CCOc1cccc(C(=O)/C=C2/C(=O)Nc3ccccc32)c1	x	54.3*	5.5	0.0	5.1	52.3
Cc1ccc(S(=O)(=O)N[C@@H]2CC[C@@H](CC(=O)NCc3ccccc3F)O[C@H]2CO)cc1	-12.5	-2.7	x	-1.2	18.5	x
COc1ccccc1-c1cc(C(F)(F)F)nc(S(=O)(=O)CCCC(=O)NC(C)C)n1	-1.3	x	-3.7	x	x	86.1*
COc1ccc(/C=C/c2nc3ccccc3n2C)cc1	-8.3	80.7*	53.7*	88.2*	96.1*	35.6
Cc1ccc(CNc2nc3cc(-c4ccccc4C)sc3c(=O)n2C)c(C)c1	x	9.7	x	27.4	1.8	x
CCCN1C=CC(=C2C(=O)c3ccccc3C2=O)C=C1	x	x	86.7*	x	x	104.7*
CS(=O)(=O)c1sc(C#N)c2c1C(=O)CC(c1ccccc1)C2 (centres undefined)	15.9	42.2	23.9	131.1*	58.0*	87.2*
Cc1ccc(NC(=O)CSc2nc3ccccc3c(=O)n2CCCN2CCCCC2)cc1C	-19.6	x	34.4	-43.3	x	69.6*
CC(NCCN(C)C)C1CCC2C3CCc4cc(O)ccc4C3CCC12C (centres undefined)	-7.4	43.8	2.8	15.2	41.1	86.1*
CC(=O)Nc1cc(-c2cccc(C(=O)NCCN(C)C)c2)cn2c(-c3ccccc3)cnc12	-11.0	-4.5	x	7.8	-0.4	x
Cc1cc(C(C)(C)C)cc(C)c1Cn1c2[n+](c3ccc(C(F)(F)F)cc31)CCCCC2	-0.5	40.3	0.2	90.5*	-8.6	84.2*
